These results are taken from PubChem BioAssay (NCATS).

Records with an inconclusive call do not appear. A call without a number means that no potency is given here. A number with no mark means an inactive call. The source made the active and inactive calls. The call rests on the fitted dose curve; in most records, active means well fitted curve in either direction with a large enough effect (not every such curve was filed as active); inconclusive means small, poorly fitted or top-dose-only effect, or another doubt; inactive means flat fitted curve, though single readings scatter. Peptide text beside a SMILES is read from it.
Potency means the concentration at half of the fitted maximal effect.

The target of the assay is Mitogen-activated protein kinase 10 (Mus musculus) (UniProt Q61831). Description: JNK3 AlphaScreen Assay (AID 530).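 Further: kinase came from lysate of stimulated human HepG2 cells.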 The conditions noted are these: JNK3 lysate, c-Jun phosphorylation; series mostly up to 57.1 µM; activity change, negative = inhibition: at the top concentration. An excerpt: NIH Chemical Genomics Center [NCGC]
NIH Molecular Libraries Screening Centers Network [MLSCN]
The c-jun N-terminal kinase (JNK) family are serine/threonine protein kinases that phosphorylate c-jun, a component of the transcription factor […] (AP-1). JNK kinases are members of the mitogen-activated protein kinase family including the extracellular regulated kinases and p38 kinases. Three JNK genes (JNK 1, 2, and 3) have been identified in humans so far. JNK1 and JNK2 have a broad distribution and JNK3 is primarily found in neuronal tissues and cardiac myocytes.
JNK3 has been under consideration as a target for the treatment of neurodegenerative disorders. […] JNK pathway is also involved in pathological process in a mouse model of Parkinson's disease (Xia et al., 2001).
Given these potential tissue distributions and links to neuroprotection, JNK3 inhibitors should provide useful investigational tools to study the role of this kinase in several diseases including, arthritis, stroke, myocardial infarction, ischemic injury and Parkinson's disease.
A homogeneous AlphaScreen is developed to measure the activity of JNK3. AlphaScreen is a two bead-based proximity-dependent chemical energy transfer luminescent assay platform. The phosphorylation of a biotinylated c-jun substrate by JNK3 can be detected with an antibody raised against phosphorylated c-jun. This process brings streptavidin donor beads and Protein-A acceptor beads to within a proximity range of <200 nm, and subsequently lead a chemical luminescent reaction upon exciting donor beads with 680 nm laser excitation light. Inhibition of JNK3 activity by small molecules and subsequent decrease in the antibody binding to biotinylated c-jun could attenuate or abolish this chemical luminescent reaction.
Yang DD, Kuan CY, Whitmarsh AJ, Rincon M, Zheng TS, Davis RJ, Rakic P and Flavell RA (1997) Absence of excitotoxicity-induced apoptosis in the hippocampus of mice lacking the Jnk3 gene. Nature 389:865-870. [PMID: 9349820]
Herdegen T, Claret FX, Kallunki T, Martin-Villalba A, Winter C, Hunter T, and Karin M (1998) Lasting N-terminal phosphorylation of c-Jun and activation of c-Jun N-terminal kinases after neuronal injury. J.Neurosci. 18:5124-5135. [PMID: 9651196]
Xia XG, Harding T, Weller M, Bieneman A, Uney JB and Schulz JB (2001) Gene transfer of the JNK interacting protein-1 protects dopaminergic neurons in the MPTP model of Parkinson's disease. Proc.Natl.Acad.Sci.U.S.A. 98:10433-10438.
NCGC Assay Protocol Summary:
GST-cJun (1-79) (Stratagene, La Jolla CA, #205145) was biotnylated by PerkinElmer (PerkinElmer-BioSignalInc. Montreal, Canada) and was detectable by the streptavidin Donor beads. Anti-(phospho)cJun (Ser73) antibody was from UpState (Charlottesvilles, VA, #06-659). JNK3-containing lysates were generated from HepG2 cells and pre-activated by interleukin1-beta and tumor necrosis factor alpha. All reagents were stored at -20 C before using. Phosphorylated biotinylated-GST-cJun was recognized by Anti-(phospho)cJun (Ser73) antibody and this process brings acceptor and donor beads together. Therefore JNK3 phosphorylation of cJun can be measured by Alpha reading by EnVision (PerkinElmer, Boston, MA).
The composition of kinase buffer was (in mM) 20 tris- HCl (pH 7.6) 10 MgCl2, 1 DTT, and 0.1 Na3VO4 and 0.01% Tween-20. Beads were diluted in detection buffer containing (in mM) 20 tris-HCl (pH 7.7), 20 NaCl and 80 EDTA and 0.3% BSA. The assay was performed at room temperature. All compounds were screened as titrations from 0.6 nM to 46 uM final concentration. The assay was performed in 1536-well format (white solid bottom and untreated) as follows:
Sequence,Parameter,Value,Description
1,Reagent,3 uL,Biotin-GST-cJun, Anti-(phospho)cJun and pre-activated JNK3-containing lysates
2,Compound,23 nL,Final concentration was 0.6nM to 46uM
3,Time,15 minutes,Room Temperature
4,Reagent,1 uL,ATP final concentration 10uM
6,Reagent,0.5 uL,2ng/well bead mixture
[…]
(In general: Alpha assays give light when donor and acceptor beads are brought close together.)
As for `Cc1c(OCC(F)(F)F)ccnc1CS(=O)c1nc2ccccc2[nH]1` (stereo not given), the Potency entry is “inactive”.

Consider `CCN(CC)C(=S)SSC(=S)N(CC)CC`, for which the Potency entry was “inactive”.

Regarding `NC(=NCc1ccccc1)NC(=O)c1nc(Cl)c(N)nc1N`, the Potency entry was “inactive”.

As to `O=c1c(O)c(-c2ccc(O)cc2O)oc2cc(O)cc(O)c12`, the “activity change, negative = inhibition” value is -6.87%.

`COc1ccccc1N1CCN(CCN(C(=O)C2CCCCC2)c2ccccn2)CC1`: the “activity change, negative = inhibition” value was 12.3%.

`CCOc1cc(CC(=O)N[C@@H](CC(C)C)c2ccccc2N2CCCCC2)ccc1C(=O)O`: the “activity change, negative = inhibition” value is -8.09% [at 25.6 µM].

In the case of `CCC1=C(C)CN(C(=O)NCCc2ccc(S(=O)(=O)NC(=O)NC3CCC(C)CC3)cc2)C1=O` (stereo not given), the “activity change, negative = inhibition” value is -2.78% [at 25.6 µM].

As to `COC(=O)C1=C(C)NC(C)=C(C(=O)OC(C)C)C1c1cccc2nonc12` (stereo not given), the “activity change, negative = inhibition” value was -28.5%.

As for `Oc1ccc(OCc2ccccc2)cc1`, the “activity change, negative = inhibition” value is -3.86% [at 25.6 µM].

Take `COc1ccc2cc([C@H](C)C(=O)O)ccc2c1`: the Potency result is “inactive”.

With `Cc1cccc(C#Cc2ccccc2)n1`, the Potency entry was “inactive”.

Turning to `CN1C(C(=O)Nc2ccccn2)=C(O)c2sccc2S1(=O)=O`, the “activity change, negative = inhibition” value is -2.67% [at 25.6 µM].

Take `CCCCc1ccc2nc(NC(=O)OC)[nH]c2c1`: the “activity change, negative = inhibition” value was 1.75% [at 25.6 µM].

With `COc1c2occc2cc2ccc(=O)oc12`, the Potency entry is “inactive”.

Take `O=C(CCc1ccc(O)cc1)c1c(O)cc(O)cc1O`: the “activity change, negative = inhibition” value was -12%.

With `O=C(O)c1cccnc1Nc1cccc(C(F)(F)F)c1`, the Potency entry is “inactive”.

Consider `c1ccc2[nH]c(-c3cscn3)nc2c1`, for which the Potency entry is “inactive”.

Consider `COc1cc(OC)c(C(=O)CCCN2CCCC2)c(OC)c1`, for which the “activity change, negative = inhibition” value was 5.32% [at 25.6 µM].

On to `CCc1nc(N)nc(N)c1-c1ccc(Cl)cc1`, for which the Potency entry was “inactive”.

Regarding `O=c1cc(N2CCOCC2)oc2c(-c3ccccc3)cccc12`, the Potency entry is “inactive”.

For the molecule `Cc1ccc(C)c(OCCCC(C)(C)C(=O)O)c1`, the Potency result was “inactive”.

Turning to `CNC[C@H](O)c1ccc(O)c(O)c1`, the Potency result was “inactive”.

As to `Cc1cc(C2CCCCC2)n(O)c(=O)c1`, the “activity change, negative = inhibition” value was -13.1% [at 25.6 µM].

On to `NS(=O)(=O)c1cc(C(=O)O)c(NCc2ccco2)cc1Cl`, for which the Potency entry was “inactive”.

Regarding `O=c1c(O)c(-c2cc(O)c(O)c(O)c2)oc2cc(O)cc(O)c12`, the Potency was 12.6 µM (active).

In the case of `COC(=O)[C@H](Cc1ccccc1)NC(=O)[C@@H](N)CC(=O)O` (H-Asp-Phe-OMe), the “activity change, negative = inhibition” value is -14.1%.

For the molecule `CC1(C)NC(=O)N(c2ccc([N+](=O)[O-])c(C(F)(F)F)c2)C1=O`, the Potency entry is “inactive”.

Consider `Cc1cc(=O)oc2cc(O)ccc12`, for which the “activity change, negative = inhibition” value was -1.52% [at 25.6 µM].

As to `O=C1c2ccccc2-c2n[nH]c3cccc1c23`, the Potency is 1 µM (active).

In the case of `NCCCCNCCCN`, the “activity change, negative = inhibition” value is 28.6%.

Regarding `CC(=O)Nc1ccc(O)cc1`, the Potency entry was “inactive”.

`CC(C)c1ccc2c(c1)c(SC(C)(C)C)c(CC(C)(C)C(=O)O)n2Cc1ccc(Cl)cc1`: the Potency entry is “inactive”.

For the molecule `O=c1ccc2ccc(O)c(O)c2o1`, the “activity change, negative = inhibition” value was 19%.

For the molecule `Nc1ccc(S(N)(=O)=O)cc1`, the Potency entry is “inactive”.

As for `O=C(O)c1cc(=O)c2c(OCC(O)COc3cccc4oc(C(=O)O)cc(=O)c34)cccc2o1`, the “activity change, negative = inhibition” value is -0.319% [at 25.6 µM].

As for `CCCCN(CCCC)CCC(O)c1cc2c(Cl)cc(Cl)cc2c2cc(C(F)(F)F)ccc12` (stereo not given), the “activity change, negative = inhibition” value is -2.65% [at 25.6 µM].

Consider `Cc1nc2n(c(=O)c1CCN1CCC(c3noc4cc(F)ccc34)CC1)CCCC2`, for which the Potency entry is “inactive”.

For the molecule `N=C(N=C(N)N)N1CCOCC1`, the Potency result is “inactive”.

As to `CN1CCC(=C2c3ccccc3CCc3sccc32)CC1`, the “activity change, negative = inhibition” value was -3.3% [at 25.6 µM].

Turning to `NNc1nncc2ccccc12`, the Potency result was “inactive”.
